Inconclusive results are not listed. Activity calls are given as the source filed them.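 The calls were made as follows, unless noted: active = normalized viability below 100% at a tested concentration; inactive = the rest.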
Tests used:
[1] = growth inhibition of DIPG glioma cells, dose response, cell-based, SU-DIPG-XVII, MIPE5.0, CellTiter-Glo, qHTS (AID 1347060; cut-off not given, nearly all actives have AC50 up to about 26 µM;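 also: cells exposed to compound for 48 hours before viability readout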); settings: SU-DIPG-XVII viability, CellTiter-Glo ATP luminescence
[2] = growth inhibition of DIPG glioma cells, dose response, cell-based, JHH-DIPG-1, MIPE4.0, CellTiter-Glo, qHTS (AID 1347062; cut-off not given, nearly all actives have AC50 up to about 27 µM;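 also: cells exposed to compound for two days before readout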); settings: JHH-DIPG-1 viability, CellTiter-Glo ATP luminescence
[3] = growth inhibition of DIPG glioma cells, dose response, cell-based, SU-DIPG-IV, MIPE4.0, CellTiter-Glo, qHTS (AID 1347063; cut-off not given, nearly all actives have AC50 up to about 30 µM;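 also: compound exposure lasted 48 hours before the viability readout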); settings: SU-DIPG-IV viability, CellTiter-Glo ATP luminescence
[4] = growth inhibition of DIPG glioma cells, dose response, cell-based, SU-DIPG-XIII, MIPE5.0, CellTiter-Glo, qHTS (AID 1347064; cut-off not given, nearly all actives have AC50 up to about 23 µM;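 also: cells exposed to compound for 48 hours before the viability read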); settings: SU-DIPG-XIII viability, CellTiter-Glo ATP luminescence
[5] = viability loss in pontine glioma line – cell-based, SU-DIPG-XXV, MIPE5.0, CellTiter-Glo, qHTS, dose response (AID 1347065; cut-off not given, nearly all actives have AC50 up to about 26 µM;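 also: cells exposed to compound for 48 hours before ATP readout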); settings: CellTiter-Glo ATP luminescence
[6] = JHH-DIPG-1 glioma cell viability, MIPE5.0 library, CellTiter-Glo luminescence, qHTS (AID 1347067; cut-off not given, nearly all actives have AC50 up to about 26 µM;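 also: cells exposed to compound for 48 hours before readout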); settings: JHH-DIPG-1 glioma viability, CellTiter-Glo ATP luminescence
[7] = SU-DIPG-XXV glioma cell viability, MIPE5.0 library, qHTS (AID 1347068; cut-off not given, nearly all actives have IC50 up to about 30 µM;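 also: cells exposed to compound for 48 hours before viability readout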)
[8] = sensitizers of A549 cells to miR-34 induction, primary screen, imaging, A549 dox-inducible miR-34, nuclei and caspase counts (AID 1347080;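 active = compounds whose cell count with miR-34 switched on is under 0.7 times the count with it off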); settings: A549 miR-34 inducible, Hoechst nuclei count, 48 h
[9] = modifiers of HSF1 nuclear foci, imaging, Selleck Cancer Library (AID 1347162; in the data active = plate-normalised HSF1 focus index below about 0.46); settings: human cells, at 10 µM; SSMD: measured here: HSF1 foci SSMD mean; cell count: measured here: cell number; plate-normalised HSF1 focus index: stronger effect = lower value
[10] = survival rescue of mitochondrial mutant cells in low glucose, primary screen, MELAS cybrids, Rieske KO mouse fibroblasts, CellTiter-Glo (AID 1508586;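 active = mean z-score across replicates of 1.96 or higher in either the MELAS or the Rieske mutant cell line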;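 also: z relative to plate mean and SD of compound and empty wells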)
[11] = ovarian cancer cell viability with rucaparib, profiling panel, oncology-focused library, rucaparib conditional (AID 1508598); settings: patient-derived ovarian cancer cells, CellTiter-Glo viability, 144 h, stronger effect = lower value
[12] = stronger effect = lower value, cell number ratio, induced over uninduced
[13] = measured here: relative caspase fold change +Dox/-Dox
[14] = measured here: total cells with miR-34 induction, stronger effect = lower value
[15] = measured here: total cells without miR-34 induction
[16] = MELAS cybrid survival, CellTiter-Glo 48 h, stronger effect = higher value
[17] = Rieske KO mouse fibroblast survival, CellTiter-Glo 72 h
[18] = at 0.000305 µM, OCI-C5x cells, with rucaparib 10 µM, 100% = cells with rucaparib alone
[19] = at 0.000305 µM, OCI-C5x cells, without rucaparib
[20] = at 0.000305 µM, OCI-P5x cells, with rucaparib 20 µM, 100% = cells with rucaparib alone
[21] = at 0.000305 µM, OCI-P5x cells, without rucaparib
[22] = at 0.00122 µM, OCI-C5x cells, with rucaparib 10 µM, 100% = cells with rucaparib alone
[23] = at 0.00122 µM, OCI-C5x cells, without rucaparib
[24] = at 0.00122 µM, OCI-P5x cells, with rucaparib 20 µM, 100% = cells with rucaparib alone
[25] = at 0.00122 µM, OCI-P5x cells, without rucaparib
[26] = at 0.00488 µM, OCI-C5x cells, with rucaparib 10 µM, 100% = cells with rucaparib alone
[27] = at 0.00488 µM, OCI-C5x cells, without rucaparib
[28] = at 0.00488 µM, OCI-P5x cells, with rucaparib 20 µM, 100% = cells with rucaparib alone
[29] = at 0.00488 µM, OCI-P5x cells, without rucaparib
[30] = at 0.0195 µM, OCI-C5x cells, with rucaparib 10 µM, 100% = cells with rucaparib alone
[31] = at 0.0195 µM, OCI-C5x cells, without rucaparib
[32] = at 0.0195 µM, OCI-P5x cells, with rucaparib 20 µM, 100% = cells with rucaparib alone
[33] = at 0.0195 µM, OCI-P5x cells, without rucaparib
[34] = at 0.0781 µM, OCI-C5x cells, with rucaparib 10 µM, 100% = cells with rucaparib alone
[35] = at 0.0781 µM, OCI-C5x cells, without rucaparib
[36] = at 0.0781 µM, OCI-P5x cells, with rucaparib 20 µM, 100% = cells with rucaparib alone
[37] = at 0.0781 µM, OCI-P5x cells, without rucaparib
[38] = at 0.313 µM, OCI-C5x cells, with rucaparib 10 µM, 100% = cells with rucaparib alone
[39] = at 0.313 µM, OCI-C5x cells, without rucaparib
[40] = at 0.313 µM, OCI-P5x cells, with rucaparib 20 µM, 100% = cells with rucaparib alone
[41] = at 0.313 µM, OCI-P5x cells, without rucaparib
[42] = at 1.25 µM, OCI-C5x cells, with rucaparib 10 µM, 100% = cells with rucaparib alone
[43] = at 1.25 µM, OCI-C5x cells, without rucaparib
[44] = at 1.25 µM, OCI-P5x cells, with rucaparib 20 µM, 100% = cells with rucaparib alone
[45] = at 1.25 µM, OCI-P5x cells, without rucaparib
[46] = at 5 µM, OCI-C5x cells, with rucaparib 10 µM, 100% = cells with rucaparib alone
[47] = at 5 µM, OCI-C5x cells, without rucaparib
[48] = at 5 µM, OCI-P5x cells, with rucaparib 20 µM, 100% = cells with rucaparib alone
[49] = at 5 µM, OCI-P5x cells, without rucaparib

c1ccc2c(CCNc3ccc(Nc4ccncc4)cc3)c[nH]c2c1
-0.197: SSMD [9]
inactive: fold change [8, 12] 1.02 | plate-normalised HSF1 focus index [9] 0.99 | z-score [10, 16] -0.455 | viability [11, 18] 116% | viability [11, 19] 111% | viability [11, 20] 114% | viability [11, 21] 116% | viability [11, 22] 116% | viability [11, 23] 111% | viability [11, 24] 117% | viability [11, 25] 121% | viability [11, 26] 116% | viability [11, 28] 112% | viability [11, 29] 119% | viability [11, 30] 111% | viability [11, 31] 105% | viability [11, 32] 111% | viability [11, 33] 122% | viability [11, 34] 104% | viability [11, 35] 111% | viability [11, 36] 112% | viability [11, 37] 122% | viability [11, 38] 110% | viability [11, 39] 101% | viability [11, 41] 110% | viability [11, 42] 107% | viability [11, 43] 107% | viability [11, 45] 104% | viability [11, 47] 106%
1.37: fold change [8, 13]
active: AC50 [1] 18.6 µM | AC50 [2] 18.7 µM | AC50 [3] 18.7 µM | AC50 [4] 20.9 µM | AC50 [5] 26.3 µM | AC50 [6] 23.5 µM | IC50 [7] 5.9 µM | viability [11, 27] 99.7% | viability [11, 40] 99.7% | viability [11, 44] 94.3% | viability [11, 46] 25.5% | viability [11, 48] 78.5% | viability [11, 49] 99%
2540: cell count [8, 14]
2490: cell count [8, 15]
-0.307: z-score [10, 17]
6510: cell count [9]

O=C(Nc1cn[nH]c1-c1nc2ccc(CN3CCOCC3)cc2[nH]1)NC1CC1
0.829: fold change [8, 13]
-1.89: z-score [10, 17]
1190: cell count [8, 14]
inactive: fold change [8, 12] 1.08 | viability [11, 18] 103% | viability [11, 19] 125% | viability [11, 20] 120% | viability [11, 21] 122% | viability [11, 22] 128% | viability [11, 23] 132% | viability [11, 24] 111% | viability [11, 25] 116% | viability [11, 26] 116% | viability [11, 27] 119% | viability [11, 28] 116% | viability [11, 29] 118% | viability [11, 30] 102% | viability [11, 31] 111% | viability [11, 32] 120% | viability [11, 33] 105% | viability [11, 35] 108% | viability [11, 36] 111% | viability [11, 39] 104% | viability [11, 40] 109% | viability [11, 44] 118%
active: AC50 [1] 1.66 µM | AC50 [2] 10.5 µM | AC50 [3] 1.32 µM | AC50 [4] 5.9 µM | AC50 [5] 0.661 µM | AC50 [6] 1.86 µM | IC50 [7] 8.33 µM | z-score [10, 16] 2.04 | viability [11, 34] 82% | viability [11, 37] 76.9% | viability [11, 38] 89.8% | viability [11, 41] 66.7% | viability [11, 42] 36.1% | viability [11, 43] 48.8% | viability [11, 45] 53.2% | viability [11, 46] 26.8% | viability [11, 47] 18.2% | viability [11, 48] 39.6% | viability [11, 49] 18.8%
1110: cell count [8, 15]

Source: PubChem BioAssay
